Source: PubChem BioAssay (NCI)
Several values for one entry are separate records, joined by “and”; a condition that tells them apart may be missing. Equal values may be shown once. About 79,000 compounds went through this panel and 15% of them were active in at least one assay; those are over-represented in the sample as a whole. Some structures have more than one record in an assay (separate samples or runs), and their calls can disagree. Activity calls are given as the source filed them. No stated cut-off is given here; in the data, active means growth inhibition above about 70%; inactive means the rest.

What was measured:
[1] = NCI Yeast Anticancer Drug Screen. Data for the rad50 strain (AID 155);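 further: 0% = growth of vehicle-only cultures of the same strain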; details: S. cerevisiae rad50 strain growth inhibition, stronger effect = higher value
Procedure, shortened: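 Vehicle-treated cultures provide the reference for the growth inhibition reported for compound-exposed, repair-deficient yeast.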

[2] = NCI Yeast Anticancer Drug Screen. Data for the mec2-1 strain (AID 157); details: S. cerevisiae mec2-1 strain, stronger effect = higher value
Procedure, shortened: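 Compounds were applied to mec2-1 yeast cells. Their growth was then compared with that of vehicle-treated cultures to give growth inhibition.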

[3] = NCI Yeast Anticancer Drug Screen. Data for the sgs1 mgt1 strain (AID 161);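 further: 0% = growth of cultures given vehicle only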; details: S. cerevisiae sgs1 mgt1 strain, stronger effect = higher value
Procedure, shortened: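 Compounds are added to genetically altered yeast, and growth is compared with cultures given vehicle alone to give percent inhibition.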

[4] = NCI Yeast Anticancer Drug Screen. Data for the cln2 rad14 strain (AID 165);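 further: 0% = growth equal to vehicle treated cultures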; details: S. cerevisiae cln2 rad14 strain, stronger effect = higher value
Procedure, shortened: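 Strain: cln2 rad14 yeast, altered in cell cycle control and DNA damage repair. Read-out: growth inhibition vs vehicle.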

[5] = NCI Yeast Anticancer Drug Screen. Data for the bub3 strain (AID 167); details: S. cerevisiae bub3 mutant strain, stronger effect = higher value
Procedure, shortened: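 Mutant yeast screening strain plus compound; vehicle-treated cultures serve as the 0% inhibition reference.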

[6] = NCI Yeast Anticancer Drug Screen. Data for the mlh1 rad18 strain (AID 175); details: S. cerevisiae mlh1 rad18 strain growth inhibition, stronger effect = higher value
Procedure, shortened: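 A repair-deficient yeast strain is exposed to test compound, and growth is scored relative to vehicle-treated controls.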

[7] = at 5.0 µM (retest, dose inferred, filed as 0.5)
[8] = at 50.0 µM (retest, dose inferred, filed as 5.0)

| Compound | growth inhibition [1, 7] | growth inhibition [1, 8] | growth inhibition ([1]; at 50.0 µM) | growth inhibition [2, 7] | growth inhibition [2, 8] | growth inhibition ([2]; at 50.0 µM) | growth inhibition [3, 7] | growth inhibition [3, 8] | growth inhibition ([3]; at 50.0 µM) | growth inhibition [4, 7] | growth inhibition [4, 8] | growth inhibition ([4]; at 50.0 µM) | growth inhibition [5, 7] | growth inhibition [5, 8] | growth inhibition ([5]; at 50.0 µM) | growth inhibition [6, 7] | growth inhibition [6, 8] | growth inhibition ([6]; at 50.0 µM) |
| --- | --- | --- | --- | --- | --- | --- | --- | --- | --- | --- | --- | --- | --- | --- | --- | --- | --- | --- |
| Oc1cc2c3c(c1)c1cc4c(cc1c[n+]3CC2)OCO4 | 42% (inactive) and 11% (inactive) | 72% (active) and 56% (inactive) | -22.4% (inactive) and 52% (inactive) | 36% (inactive) and 10% (inactive) | 57% (inactive) and 41% (inactive) | -44.9% (inactive) and 33.4% (inactive) | 64% (inactive) and 33% (inactive) | 85% (active) and 63% (inactive) | -5.25% (inactive) and 50.9% (inactive) | 59% (inactive) and 28% (inactive) | 74% (active) and 39% (inactive) | 0.95% (inactive) and 43.3% (inactive) | 63% (inactive) and 23% (inactive) | 84% (active) and 60% (inactive) | -36.8% (inactive) and 31.2% (inactive) | 30% (inactive) and 7% (inactive) | 65% (inactive) and 57% (inactive) | -30.6% (inactive) and 53% (inactive) |
| CC(C)CCC[C@@H](C)[C@H]1CC[C@H]2[C@@H]3CC=C4N5CCCN=C5CC[C@]4(C)[C@H]3CC[C@]12C | 2% (inactive) | 98% (active) | 98% (active) | -20% (inactive) | 99% (active) | 98.7% (active) | -15% (inactive) | 89% (active) | 98.5% (active) | 0% (inactive) | 54% (inactive) | 98.2% (active) | 0% (inactive) | 97% (active) | 98.2% (active) | -8% (inactive) | 98% (active) | 97.9% (active) |
| O=c1ccn(C2CC(O)C(COC(c3ccccc3)(c3ccccc3)c3ccccc3)O2)c(=O)[nH]1 (stereo not given) | 1% (inactive) and 22% (inactive) | 99% (active) | 49.5% (inactive) and 40.2% (inactive) | 6% (inactive) and 7% (inactive) | 100% (active) and 99% (active) | 98% (active) and 53% (inactive) | -1% (inactive) | 100% (active) and 54% (inactive) | 42.5% (inactive) and 52.7% (inactive) | 8% (inactive) and 5% (inactive) | 99% (active) | 97.7% (active) and 56% (inactive) | 7% (inactive) and 1% (inactive) | 99% (active) and 98% (active) | 99.5% (active) and 16.2% (inactive) | 13% (inactive) | 99% (active) and 98% (active) | 41.9% (inactive) and 51.7% (inactive) |
| CC(=O)[C@]1(O)Cc2c(O)c3c(c(O)c2[C@@H](OC2CC(N)C(O)C(C)O2)C1)C(=O)c1c(O)cccc1C3=O (stereo not given in full) | 88% (active) and 91% (active) | 97% (active) and 96% (active) | 91.1% (active) and 86.5% (active) | 81% (active) and 80% (active) | 98% (active) and 97% (active) | 92.5% (active) and 89% (active) | 73% (active) and 92% (active) | 96% (active) and 98% (active) | 92.4% (active) and 88.3% (active) | 57% (inactive) and 66% (inactive) | 97% (active) and 95% (active) | 88.7% (active) and 89.2% (active) | 77% (active) and 86% (active) | 97% (active) and 98% (active) | 90.8% (active) and 89% (active) | 90% (active) and 87% (active) | 97% (active) and 95% (active) | 90.2% (active) and 92% (active) |
| CCOC(=O)/C(C#N)=C\c1ccc([N+](=O)[O-])o1 | 15% (inactive) | 98% (active) | -8.25% (inactive) and 99% (active) | 12% (inactive) | 99% (active) | -12.1% (inactive) and 99.3% (active) | 8% (inactive) | 99% (active) | -20.9% (inactive) and 99.3% (active) | 4% (inactive) | 98% (active) | 19.1% (inactive) and 99% (active) | 12% (inactive) | 99% (active) | -13.4% (inactive) and 99.2% (active) | 16% (inactive) | 99% (active) | -16.9% (inactive) and 99% (active) |
